We go through 11 molecules from ChEMBL document CHEMBL3988442, “University of Dundee, Small-Polar-MMV Screening Library” (2021).

Holding throughout (design): scale not given: direction of the effect not stated beside the values
In assay [1] the target is Protein translocase subunit SecA (Escherichia coli (strain K12)) (UniProt P10408). Kind of assay: Assay to Identify E. coli SecA ATPase Inhibitors. To be noted: 30 µM. Type of assay: functional.
Assay [2] deals with T1, Ubiquitin-activating enzyme e1, putative (Leishmania donovani (strain BPK282A1)) (UniProt E9BSI1).
T1 sequence (whole entry): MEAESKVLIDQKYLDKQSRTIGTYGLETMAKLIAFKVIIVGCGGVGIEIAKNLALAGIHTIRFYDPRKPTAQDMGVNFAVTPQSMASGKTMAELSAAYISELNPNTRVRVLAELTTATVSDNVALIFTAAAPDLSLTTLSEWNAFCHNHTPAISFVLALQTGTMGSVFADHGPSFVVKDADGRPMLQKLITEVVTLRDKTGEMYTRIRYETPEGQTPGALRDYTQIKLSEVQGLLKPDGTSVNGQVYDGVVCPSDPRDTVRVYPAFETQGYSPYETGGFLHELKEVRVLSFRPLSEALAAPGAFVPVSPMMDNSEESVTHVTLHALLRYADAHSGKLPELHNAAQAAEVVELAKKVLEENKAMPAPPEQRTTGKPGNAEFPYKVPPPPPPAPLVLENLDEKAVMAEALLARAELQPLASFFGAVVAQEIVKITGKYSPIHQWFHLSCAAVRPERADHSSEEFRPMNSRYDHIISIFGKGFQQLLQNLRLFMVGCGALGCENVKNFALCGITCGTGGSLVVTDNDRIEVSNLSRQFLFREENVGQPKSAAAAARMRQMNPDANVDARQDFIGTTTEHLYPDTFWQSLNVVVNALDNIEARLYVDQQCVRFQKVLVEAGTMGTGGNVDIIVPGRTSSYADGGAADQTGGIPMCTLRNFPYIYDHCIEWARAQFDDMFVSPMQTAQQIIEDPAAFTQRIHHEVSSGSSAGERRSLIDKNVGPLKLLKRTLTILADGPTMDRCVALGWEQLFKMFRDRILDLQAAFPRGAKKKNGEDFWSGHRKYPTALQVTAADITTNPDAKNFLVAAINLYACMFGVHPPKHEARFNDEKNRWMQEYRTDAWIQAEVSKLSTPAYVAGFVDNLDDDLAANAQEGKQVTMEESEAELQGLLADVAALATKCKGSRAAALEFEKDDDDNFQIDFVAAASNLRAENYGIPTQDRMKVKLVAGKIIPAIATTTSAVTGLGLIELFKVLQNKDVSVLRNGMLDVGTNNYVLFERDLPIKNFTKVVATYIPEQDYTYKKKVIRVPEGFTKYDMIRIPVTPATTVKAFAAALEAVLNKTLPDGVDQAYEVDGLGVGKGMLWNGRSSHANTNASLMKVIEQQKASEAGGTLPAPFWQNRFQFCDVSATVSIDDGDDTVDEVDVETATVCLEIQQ
Description: Leishmania donovani Ubiquitin Activating Enzyme (LdE1). Type of assay: functional. To be noted: 30 µM.

The target of assay [3] is AMP-activated protein kinase, AMPK (Homo sapiens) (UniProt P54646+O43741+P54619+Q9UGJ0+Q9Y478+Q13131+Q9UGI9). Kind of assay: AMP-dependent Kinase enzyme assay. An in vitro enzyme assay that detects ADP turnover that is directly proportional to AMPK activity. This uses naive AMPK that is activated during the assay with MK-8722. Type of assay: functional. The following applies: 30 µM.

The target in assay [4] is Sialic acid-binding Ig-like lectin 9 (Homo sapiens) (UniProt Q9Y336). Kind of assay: Hs-Siglec9 ALPHAscreen SOP 20170721. To be noted: 10 µM. (In Alpha technology, singlet oxygen from a donor bead excites a nearby acceptor bead.)
Sequence of Sialic acid-binding Ig-like lectin 9 (Homo sapiens) (Q9Y336 whole entry): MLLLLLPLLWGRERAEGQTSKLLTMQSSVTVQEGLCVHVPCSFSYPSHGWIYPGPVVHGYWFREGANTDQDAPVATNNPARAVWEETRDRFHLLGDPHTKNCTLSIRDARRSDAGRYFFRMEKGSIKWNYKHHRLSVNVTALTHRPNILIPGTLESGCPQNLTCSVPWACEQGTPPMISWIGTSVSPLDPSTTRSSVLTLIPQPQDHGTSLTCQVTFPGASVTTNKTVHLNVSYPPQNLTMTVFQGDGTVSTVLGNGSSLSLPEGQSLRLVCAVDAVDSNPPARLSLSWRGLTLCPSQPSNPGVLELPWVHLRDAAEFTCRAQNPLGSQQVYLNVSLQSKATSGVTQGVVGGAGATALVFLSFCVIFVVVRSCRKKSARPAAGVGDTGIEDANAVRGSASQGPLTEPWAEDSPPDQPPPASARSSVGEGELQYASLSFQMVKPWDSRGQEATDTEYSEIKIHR
Assay [5] relates to Trypanosoma cruzi. Kind of assay: Trypanosoma cruzi phosphomannomutase and mannose-1-phosphate guanylyltransferase assay. The format is functional. To be noted: 10 µM.
Assay [6] has as its target T2, Arginase-2, mitochondrial (Homo sapiens) (UniProt P78540).
T2 sequence (whole entry): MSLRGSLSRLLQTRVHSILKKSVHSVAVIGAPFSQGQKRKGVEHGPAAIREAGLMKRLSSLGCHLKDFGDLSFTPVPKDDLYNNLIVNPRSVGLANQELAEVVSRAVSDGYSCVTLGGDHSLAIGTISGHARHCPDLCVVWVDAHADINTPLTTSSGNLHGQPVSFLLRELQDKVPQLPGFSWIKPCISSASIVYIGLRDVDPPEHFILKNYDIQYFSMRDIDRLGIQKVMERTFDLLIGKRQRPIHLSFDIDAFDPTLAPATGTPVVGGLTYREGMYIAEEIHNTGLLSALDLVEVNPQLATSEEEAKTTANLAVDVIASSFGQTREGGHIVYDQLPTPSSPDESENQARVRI
Kind of assay: in vitro enzyme assay to detect the production of urea directly proportional to the activity of Arginase II. Further: in the data most compounds retested in dose-response had high values. Type of assay: functional. The following applies: 33.3 µM.

The target of assay [7] is T3, Proteasome subunit beta (Trypanosoma cruzi) (UniProt O96673).
T3 sequence (whole entry): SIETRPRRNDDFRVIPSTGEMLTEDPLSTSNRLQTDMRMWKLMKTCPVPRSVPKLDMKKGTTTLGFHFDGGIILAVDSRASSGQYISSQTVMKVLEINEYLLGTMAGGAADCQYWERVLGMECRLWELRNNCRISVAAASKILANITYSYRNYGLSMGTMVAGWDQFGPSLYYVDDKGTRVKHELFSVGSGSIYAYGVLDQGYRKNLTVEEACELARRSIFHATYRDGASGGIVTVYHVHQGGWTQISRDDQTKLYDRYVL
Description: Trypanosoma cruzi proteasome chymotrypsin-like activity (TcProtChymo) assay. Further: in the data most compounds retested in dose-response had high values. Type of assay: functional. The following applies: 9.37 µM.

Assay [8] is filed under the species Homo sapiens. Description: To identify inhibition of the IFN signalling (Jak-Stat) pathway via expression of an eGFP reporter gene under the control of an IFN-stimulated response element (ISRE) containing MxA promoter. The format is functional. To be noted: 30 µM. (Reporter assays use an easily measured gene product as a stand-in for the process of interest.)

Assay [9] addresses T4, Tyrosyl-tRNA synthetase, putative (Trypanosoma cruzi (strain CL Brener)) (UniProt Q4DSP6).
T4 sequence (whole entry): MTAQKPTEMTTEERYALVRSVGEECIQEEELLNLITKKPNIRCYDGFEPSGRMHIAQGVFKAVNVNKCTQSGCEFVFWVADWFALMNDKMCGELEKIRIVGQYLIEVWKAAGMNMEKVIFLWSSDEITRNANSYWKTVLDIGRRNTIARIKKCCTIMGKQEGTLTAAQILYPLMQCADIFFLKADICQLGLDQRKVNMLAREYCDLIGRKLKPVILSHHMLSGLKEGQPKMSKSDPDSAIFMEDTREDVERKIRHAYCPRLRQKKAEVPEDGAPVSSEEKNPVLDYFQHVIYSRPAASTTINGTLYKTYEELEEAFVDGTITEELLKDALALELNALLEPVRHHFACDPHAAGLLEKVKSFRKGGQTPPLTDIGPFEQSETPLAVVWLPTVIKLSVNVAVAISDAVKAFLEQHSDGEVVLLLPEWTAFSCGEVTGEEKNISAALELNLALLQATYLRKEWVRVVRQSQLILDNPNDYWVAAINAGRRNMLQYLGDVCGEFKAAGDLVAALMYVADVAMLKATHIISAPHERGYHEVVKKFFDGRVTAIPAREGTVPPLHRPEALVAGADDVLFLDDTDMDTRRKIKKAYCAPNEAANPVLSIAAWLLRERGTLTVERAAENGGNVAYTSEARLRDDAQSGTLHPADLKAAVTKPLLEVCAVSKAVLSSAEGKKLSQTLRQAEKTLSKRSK
Description: Trypanosoma cruzi tyrosyl tRNA synthetase (TcYRS) _High Tyrosine SOP. Further: in the data most compounds retested in dose-response had high values. Type of assay: functional. To be noted: 30 µM.

In assay [10] the target is T4, Tyrosyl-tRNA synthetase, putative (Trypanosoma cruzi (strain CL Brener)). Description: Trypanosoma cruzi tyrosyl tRNA synthetase (TcYRS) SOP. Type of assay: functional. The following applies: 30 µM.
Assay [11] has as its target Chromo domain-containing protein 1 (Saccharomyces cerevisiae (strain ATCC 204508 / S288c) (Baker's yeast)) (UniProt P32657). Description: ScCHD-1 Enzyme Inhibition Assay. Further: in the data most compounds retested in dose-response had high values. The following applies: 30 µM. The format is functional.

For some of these results: Potency and affinity values are given separately.

Sequence of Chromo domain-containing protein 1 (Saccharomyces cerevisiae (strain ATCC 204508 / S288c) (Baker's yeast)) (P32657 whole entry, the tested form may be a part): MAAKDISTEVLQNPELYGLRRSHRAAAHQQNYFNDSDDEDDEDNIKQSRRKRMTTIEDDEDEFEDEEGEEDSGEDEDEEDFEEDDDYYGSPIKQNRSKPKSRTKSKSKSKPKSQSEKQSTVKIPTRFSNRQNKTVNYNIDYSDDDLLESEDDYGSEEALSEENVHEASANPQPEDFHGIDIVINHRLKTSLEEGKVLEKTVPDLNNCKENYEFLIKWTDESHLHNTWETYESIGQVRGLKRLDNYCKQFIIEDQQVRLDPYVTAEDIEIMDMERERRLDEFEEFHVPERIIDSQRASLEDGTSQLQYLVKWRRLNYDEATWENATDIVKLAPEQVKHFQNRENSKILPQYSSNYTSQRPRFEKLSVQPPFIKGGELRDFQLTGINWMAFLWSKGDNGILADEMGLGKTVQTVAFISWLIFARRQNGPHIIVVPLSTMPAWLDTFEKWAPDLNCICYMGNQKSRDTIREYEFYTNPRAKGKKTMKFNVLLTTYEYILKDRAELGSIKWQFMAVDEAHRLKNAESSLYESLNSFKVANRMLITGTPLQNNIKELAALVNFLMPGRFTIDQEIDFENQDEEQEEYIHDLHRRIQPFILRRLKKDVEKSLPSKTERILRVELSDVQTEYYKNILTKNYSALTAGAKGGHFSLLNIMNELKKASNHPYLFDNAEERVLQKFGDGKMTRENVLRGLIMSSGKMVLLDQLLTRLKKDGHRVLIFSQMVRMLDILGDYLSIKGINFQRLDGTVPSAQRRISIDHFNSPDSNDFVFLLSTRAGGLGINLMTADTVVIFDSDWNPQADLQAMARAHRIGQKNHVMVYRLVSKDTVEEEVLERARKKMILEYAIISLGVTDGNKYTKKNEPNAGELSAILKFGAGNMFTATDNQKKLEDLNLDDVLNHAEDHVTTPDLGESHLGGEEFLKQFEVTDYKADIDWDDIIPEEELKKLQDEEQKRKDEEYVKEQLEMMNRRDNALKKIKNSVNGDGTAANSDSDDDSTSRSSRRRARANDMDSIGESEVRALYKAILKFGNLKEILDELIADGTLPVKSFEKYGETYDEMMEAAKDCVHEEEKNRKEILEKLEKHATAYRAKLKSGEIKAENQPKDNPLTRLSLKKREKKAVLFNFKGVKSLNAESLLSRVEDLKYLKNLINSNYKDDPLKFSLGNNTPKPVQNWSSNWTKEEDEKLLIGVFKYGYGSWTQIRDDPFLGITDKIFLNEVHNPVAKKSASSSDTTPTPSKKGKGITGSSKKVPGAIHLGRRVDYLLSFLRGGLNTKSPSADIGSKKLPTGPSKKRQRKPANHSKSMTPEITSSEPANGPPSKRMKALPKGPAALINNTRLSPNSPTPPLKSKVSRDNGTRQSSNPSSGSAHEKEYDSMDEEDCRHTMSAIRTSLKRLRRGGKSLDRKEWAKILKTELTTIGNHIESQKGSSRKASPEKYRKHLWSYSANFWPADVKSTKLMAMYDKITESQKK
Sequence of Protein translocase subunit SecA (Escherichia coli (strain K12)) (P10408 whole entry): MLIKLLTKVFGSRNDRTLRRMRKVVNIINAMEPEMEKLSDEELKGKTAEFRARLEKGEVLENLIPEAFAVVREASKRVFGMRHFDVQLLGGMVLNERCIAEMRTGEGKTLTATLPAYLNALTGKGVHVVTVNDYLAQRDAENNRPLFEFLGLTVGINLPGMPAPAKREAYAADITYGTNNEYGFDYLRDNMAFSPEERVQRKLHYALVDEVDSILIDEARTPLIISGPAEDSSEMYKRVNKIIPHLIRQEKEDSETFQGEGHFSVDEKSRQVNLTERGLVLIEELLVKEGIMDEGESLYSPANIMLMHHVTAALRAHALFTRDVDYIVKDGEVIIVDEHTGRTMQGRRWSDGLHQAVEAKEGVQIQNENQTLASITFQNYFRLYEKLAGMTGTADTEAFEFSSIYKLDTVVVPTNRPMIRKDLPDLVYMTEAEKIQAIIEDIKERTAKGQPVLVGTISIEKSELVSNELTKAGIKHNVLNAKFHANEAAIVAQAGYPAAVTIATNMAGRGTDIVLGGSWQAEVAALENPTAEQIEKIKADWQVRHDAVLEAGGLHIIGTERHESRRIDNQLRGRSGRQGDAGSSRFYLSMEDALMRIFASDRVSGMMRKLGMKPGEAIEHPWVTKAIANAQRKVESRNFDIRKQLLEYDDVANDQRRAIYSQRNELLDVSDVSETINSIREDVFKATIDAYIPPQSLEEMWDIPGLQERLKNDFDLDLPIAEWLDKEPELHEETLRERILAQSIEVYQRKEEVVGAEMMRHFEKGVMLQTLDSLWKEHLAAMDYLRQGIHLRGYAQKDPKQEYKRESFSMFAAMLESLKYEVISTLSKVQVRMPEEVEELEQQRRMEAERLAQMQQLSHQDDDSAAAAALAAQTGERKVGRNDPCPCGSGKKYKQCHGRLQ

For the molecule `Cc1ccc2cc(CNCCCN3CCOCC3)c(=O)[nH]c2c1`, the Percent Effect in assay [1] was -3.73%; in assay [2] it was 4.05%; in [3] it was 11.3%; in assay [4] it was 5.46%; in assay [5] it was 0.395%; in assay [6], -0.696%. Further, the Percent Effect in [7] was 6.08%; in [8], 12%; in assay [9], 5.38%; in assay [10], 9.09%; in assay [11], -7.66%.

For `Cc1cc(C)n(CC2CCCN2CC(=O)N(C)Cc2cnn(C)c2)n1` (stereo unspecified), the Percent Effect was -5.54% in [1]; 8.11% in assay [2]; -10.7% in assay [3]; 3.9% in assay [4]; 1.04% in assay [5]; -4.01% in [6]. For the same molecule, the Percent Effect was 13% in assay [7]; 9.55% in assay [8]; 6.4% in assay [9]; 13.6% in assay [10]; -11.6% in [11].

As to `CCN1CCN(Cc2ccnc(-c3cccnc3)n2)CC1`, the Percent Effect in assay [1] was -8.52%; in assay [2], 20.3%; in assay [3], 0.102%; in assay [4], 1.94%; in [5] it was -0.79%; in [6] it was -1.62%. The Percent Effect is 15.3% in assay [7]; -6.28% in assay [8]; 4.3% in assay [9]; 16.9% in [10]; -29.4% in assay [11].

With `Cc1ccccc1C(=O)N1CCC(n2nnc3cc(F)ccc32)CC1`, the Percent Effect is -4.02% in assay [1]; 5.33% in [2]; 12% in assay [3]; 0.882% in assay [4]; -3.35% in assay [5]; 1.17% in assay [6]. In addition, the Percent Effect in [7] was 5.02%; in assay [8] it was 7.34%; in assay [9] it was 4.25%; in assay [10] it was 11.5%; in [11], -5%.

Turning to `Cc1nnc(NC(=O)NCc2cccnc2N(C)C)s1`, the Percent Effect is -3.62% in assay [1]; 13% in assay [2]; -1.32% in [3]; 4.98% in assay [4]; 5.24% in assay [5]; 4.27% in assay [6]. Moreover, the Percent Effect was 11.2% in assay [7]; 4.88% in assay [8]; 6.8% in assay [9]; 21.9% in assay [10]; -9.15% in assay [11].

On to `CN(Cc1cc2c(cc1OC(F)F)OCO2)Cc1nccn1C`, for which the Percent Effect in assay [1] is -4.78%; in assay [2], 2.7%; in [3] it was -4.36%; in [4] it was 4%; in [5], 1.27%; in assay [6], -0.744%. Also, the Percent Effect in assay [7] is 5.58%; in assay [8], 0.0596%; in [9], 3.23%; in assay [10], 6.17%; in assay [11], -1.72%.

With `CNc1cc(C2CCCN2Cc2ccccc2OCC(=O)O)ccn1` (stereo unspecified), the Percent Effect in assay [1] is -3.95%; in assay [2] it was 1.35%; in [3], 11.6%; in assay [4], 2.57%; in [5], -3.16%; in assay [6] it was 0.232%. The Percent Effect was 2.34% in assay [7]; 4.49% in assay [8]; 5.38% in [9]; 9.09% in assay [10]; -8.55% in [11].

In the case of `CCC(=O)N1CCc2nc3cc(OC)c(OC)cc3c(=O)n2CC1`, the Percent Effect in assay [1] is -8.64%; in [2], 9.46%; in assay [3], -6.48%; in [4] it was 12.5%; in assay [5], 5.34%; in assay [6] it was -1.62%. Further, the Percent Effect in assay [7] is 8.58%; in assay [8], 6.53%; in [9] it was 2.15%; in assay [10], 11.7%; in assay [11] it was -28.2%.

On to `O=C(NCC(O)CN1CCc2ccccc2C1)Nc1cccnc1` (stereo unspecified), for which the Percent Effect was -4.38% in assay [1]; 13% in assay [2]; 3.15% in [3]; 3.21% in [4]; 0.294% in assay [5]; 3.58% in [6]. For the same molecule, the Percent Effect in [7] is 11.2%; in assay [8], 14.5%; in assay [9], 1.91%; in [10], -25.9%; in assay [11], -11.5%.

For `NC(=O)c1ccc2c(c1)nc1n2CCN(Cc2ccccc2)C1`, the Percent Effect was -6.79% in assay [1]; 15.8% in assay [2]; 5.45% in assay [3]; 5.68% in assay [4]; 3.8% in assay [5]; -20.1% in assay [6]. Further, the Percent Effect was 12% in [7]; 5.05% in assay [8]; 4.25% in [9]; 10.4% in assay [10]; 6.79% in assay [11].

With `Cc1cccc(C(=O)NCc2ccc(N3CCCCC3)nc2)n1`, the Percent Effect is -0.795% in [1]; 13.9% in assay [2]; 3.85% in [3]; 4.23% in [4]; -2.97% in assay [5]; -1.5% in [6]. Further, the Percent Effect in [7] is 11.8%; in [8], 24.3%; in assay [9] it was 8.33%; in [10] it was 15.2%; in assay [11], -1.41%.
